For orientation: remaining activity means the signal under treatment as a percentage of the control signal.

Active and inactive are the calls of the source. How the calls were made is not given here.

The experiment deals with Aerobactin synthetase IucA (Klebsiella pneumoniae, hypervirulent). In words: IucA enzyme inhibition, biochemical, LOPAC library, absorbance readout (AID 1346212).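 Further: 100% = no compound wells and 0% = no enzyme wells.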 The note with it: IucA enzyme assay, absorbance (OD) readout; hits give low values;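 tested at 8 µM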.
Take `NCCSSCCN`: the remaining activity is 117% (inactive).
In the case of `NNc1nncc2ccccc12`, the remaining activity was 101% (inactive).
For the molecule `O=C(O)c1cc(=O)c2ccc(Cl)cc2[nH]1`, the remaining activity is 85.9% (inactive).
The value for `C[C@](N)(Cc1ccc(O)c(O)c1)C(=O)O` was 113% (inactive).
For `O=C(O)c1cccnc1C(=O)O`, the remaining activity is 116% (inactive).
As for `CC1=C(/C=C/C(C)=C/C=C/C(C)=C\C(=O)O)C(C)(C)CCC1`, the remaining activity was 85.8% (inactive).
The value for `O=C1OC(=O)C2C3CCC(O3)C12` (centres undefined) was 106% (inactive); that for `CN1C(C(=O)Nc2ccccn2)=C(O)c2ccccc2S1(=O)=O` was 109% (inactive).
In the case of `CCOC(=O)C(C)(C)Oc1ccc(Cl)cc1`, the remaining activity is 122% (inactive).
